# In the supplement of paper PMC6411743:
# ± gives the standard deviation of the averaged measurements. The full data set covers some 5,400 targets. This sample favours those with the largest changes.
# Columns and labels:
# Experiment in all cases: NP40-soluble protein abundance relative to vehicle (solubility fold change) (ratio); higher = more soluble protein in presence of GTP
# [1] = target: T1, GLA (UniProt P06280)
# T1 sequence (whole entry): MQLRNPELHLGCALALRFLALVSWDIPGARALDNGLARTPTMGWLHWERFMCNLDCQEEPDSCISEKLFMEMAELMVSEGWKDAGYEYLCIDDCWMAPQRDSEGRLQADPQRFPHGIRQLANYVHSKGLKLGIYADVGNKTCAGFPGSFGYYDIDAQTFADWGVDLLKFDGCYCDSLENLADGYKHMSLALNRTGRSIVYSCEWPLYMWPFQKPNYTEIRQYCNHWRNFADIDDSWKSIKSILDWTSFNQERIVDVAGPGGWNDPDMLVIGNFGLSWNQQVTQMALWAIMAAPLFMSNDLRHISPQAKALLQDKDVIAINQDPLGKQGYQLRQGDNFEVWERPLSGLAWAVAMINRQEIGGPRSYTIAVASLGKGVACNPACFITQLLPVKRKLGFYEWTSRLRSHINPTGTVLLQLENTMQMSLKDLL
# Summary of the method: (§1)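 In three independent experiments, Jurkat crude lysate made by Dounce homogenisation was treated for 10 min at room temperature and then 3 min at 37 °C with eight concentrations ranging from 0.1 to 10 mM. It was then solubilised with 0.8% NP40 plus benzonase for 60 min at 4 °C and ultracentrifuged. The supernatant was TMT-labelled for LC-MS/MS, and each value is the fold change against the detergent-processed vehicle for the same replicate, using vsn-normalised intensities.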
# [2] = target: T2, SEC24A (UniProt O95486)
# T2 sequence (whole entry): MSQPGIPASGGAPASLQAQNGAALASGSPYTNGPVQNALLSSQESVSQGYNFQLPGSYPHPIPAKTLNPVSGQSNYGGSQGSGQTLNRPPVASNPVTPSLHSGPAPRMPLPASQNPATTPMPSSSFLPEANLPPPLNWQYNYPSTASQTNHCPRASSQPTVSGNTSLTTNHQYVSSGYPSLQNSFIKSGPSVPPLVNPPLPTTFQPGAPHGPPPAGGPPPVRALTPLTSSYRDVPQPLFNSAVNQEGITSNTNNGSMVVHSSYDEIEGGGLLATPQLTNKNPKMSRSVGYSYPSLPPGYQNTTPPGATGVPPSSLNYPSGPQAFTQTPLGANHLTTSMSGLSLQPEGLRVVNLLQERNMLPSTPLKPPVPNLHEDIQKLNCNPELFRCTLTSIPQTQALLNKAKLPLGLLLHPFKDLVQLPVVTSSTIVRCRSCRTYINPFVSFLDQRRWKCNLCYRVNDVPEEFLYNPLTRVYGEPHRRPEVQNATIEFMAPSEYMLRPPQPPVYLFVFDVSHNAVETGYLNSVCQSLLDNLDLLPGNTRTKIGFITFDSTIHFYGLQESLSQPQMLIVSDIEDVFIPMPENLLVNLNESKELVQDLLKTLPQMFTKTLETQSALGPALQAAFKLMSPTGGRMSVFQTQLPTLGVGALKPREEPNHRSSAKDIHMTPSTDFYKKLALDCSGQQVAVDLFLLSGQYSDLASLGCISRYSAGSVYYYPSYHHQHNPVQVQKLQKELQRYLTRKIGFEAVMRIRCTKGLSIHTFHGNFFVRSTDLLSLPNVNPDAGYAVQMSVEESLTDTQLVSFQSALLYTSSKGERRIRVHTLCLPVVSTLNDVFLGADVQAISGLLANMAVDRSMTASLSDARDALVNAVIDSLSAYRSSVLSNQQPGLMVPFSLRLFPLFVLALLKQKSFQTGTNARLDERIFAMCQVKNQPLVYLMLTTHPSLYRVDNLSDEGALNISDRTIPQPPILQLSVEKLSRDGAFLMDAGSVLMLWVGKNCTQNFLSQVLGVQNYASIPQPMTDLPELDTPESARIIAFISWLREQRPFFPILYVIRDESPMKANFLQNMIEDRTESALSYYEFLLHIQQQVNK
# Summary of the method: as §1
# [3] = target: T3, TXNL1 (UniProt O43396)
# T3 sequence (whole entry): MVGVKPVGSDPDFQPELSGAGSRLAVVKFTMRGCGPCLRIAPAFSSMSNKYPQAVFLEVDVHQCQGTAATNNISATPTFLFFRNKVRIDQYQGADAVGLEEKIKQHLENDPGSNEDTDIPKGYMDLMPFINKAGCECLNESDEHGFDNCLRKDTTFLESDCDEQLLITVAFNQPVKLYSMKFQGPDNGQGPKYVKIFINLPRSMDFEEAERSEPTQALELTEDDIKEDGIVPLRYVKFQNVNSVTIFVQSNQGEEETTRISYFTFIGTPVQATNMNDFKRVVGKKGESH
# Summary of the method: as §1
smiles,measurement,setting,value
Nc1nc2c(ncn2[C@@H]2O[C@H](COP(=O)(O)OP(=O)(O)OP(=O)(O)O)[C@@H](O)[C@H]2O)c(=O)[nH]1 [guanosine triphosphate],NP40-soluble protein abundance,[1]; concentration: 0.1mM,1.04 ± 0.017
same,NP40-soluble protein abundance,[1]; concentration: 0.5mM,1.04 ± 0.018
same,NP40-soluble protein abundance,[1]; concentration: 1mM,1.01 ± 0.039
same,NP40-soluble protein abundance,[1]; concentration: 2mM,0.982 ± 0.068
same,NP40-soluble protein abundance,[1]; concentration: 4mM,0.985 ± 0.063
same,NP40-soluble protein abundance,[1]; concentration: 6mM,0.966 ± 0.087
same,NP40-soluble protein abundance,[1]; concentration: 8mM,0.983 ± 0.04
same,NP40-soluble protein abundance,[1]; concentration: 10mM,0.979 ± 0.048
same,NP40-soluble protein abundance,[2]; concentration: 0.1mM,0.974 ± 0.013
same,NP40-soluble protein abundance,[2]; concentration: 0.5mM,0.986 ± 0.021
same,NP40-soluble protein abundance,[2]; concentration: 1mM,0.926 ± 0.041
same,NP40-soluble protein abundance,[2]; concentration: 2mM,0.909 ± 0.026
same,NP40-soluble protein abundance,[2]; concentration: 4mM,0.957 ± 0.019
same,NP40-soluble protein abundance,[2]; concentration: 6mM,0.944 ± 0.02
same,NP40-soluble protein abundance,[2]; concentration: 8mM,0.909 ± 0.027
same,NP40-soluble protein abundance,[2]; concentration: 10mM,0.915 ± 0.036
same,NP40-soluble protein abundance,[3]; concentration: 0.1mM,0.993 ± 0.02
same,NP40-soluble protein abundance,[3]; concentration: 0.5mM,1.03 ± 0.064
same,NP40-soluble protein abundance,[3]; concentration: 1mM,1.02 ± 0.042
same,NP40-soluble protein abundance,[3]; concentration: 2mM,1.01 ± 0.07
same,NP40-soluble protein abundance,[3]; concentration: 4mM,1 ± 0.052
same,NP40-soluble protein abundance,[3]; concentration: 6mM,1.01 ± 0.046
same,NP40-soluble protein abundance,[3]; concentration: 8mM,1 ± 0.044
same,NP40-soluble protein abundance,[3]; concentration: 10mM,1.01 ± 0.054
